The source of these data is PubChem BioAssay (NCI).

Test systems include HCT-15 colon; HT29 colon; SNB-75 CNS; SNB-19 CNS; U251 CNS; PC-3 prostate; SK-MEL-5 melanoma; UACC-62 melanoma; LOX IMVI melanoma; SK-MEL-28 melanoma; SK-MEL-2 melanoma; EKVX NSCLC; SN12C renal; UO-31 renal; TK-10 renal; ACHN renal; CAKI-1 renal; A498 renal; CCRF-CEM leukemia; MOLT-4 leukemia.
Holding throughout (assay): NCI-60 one-dose screen, 48 h (100 = growth as untreated, 0 = no growth, -100 = all killed)
Holding throughout (conditions): 10 µM unless noted

Compounds without any hit were thinned out: in the full panel of roughly 83,000, 20% have a hit.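 Negative percent growth values reflect cell death: -40 means 40% of the cells present at the start died, and -100 means all died.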 Unmarked numbers belong to inactive results. Activity calls are given as the source filed them. How the source made its calls: active means growth percent below 10; inactive means the rest.

`CCCCNC(=O)Oc1ccc(/C(=C(/C)Cc2ccc(OC)cc2)c2ccc(OCCN(CC)CC)cc2)cc1`: the growth is 41% with HCT-15 colon; 6.03% (active) with HT29 colon; 69.1% in the assay with SNB-75 CNS; 87.7% in the assay with SNB-19 CNS; 59% in the assay on U251 CNS; 62.1% in the assay on PC-3 prostate. The growth was 79.1% with SK-MEL-5 melanoma; 84.7% in the assay with UACC-62 melanoma; 74.9% in the assay with LOX IMVI melanoma; 82.8% in the assay with SK-MEL-28 melanoma; 102% in the assay on SK-MEL-2 melanoma; 83.9% in the assay on EKVX NSCLC. Moreover, the growth is 83.8% with SN12C renal; 58.4% with UO-31 renal; 79.7% with TK-10 renal; 91.1% in the assay with ACHN renal; 89.9% in the assay with CAKI-1 renal; 102% in the assay on A498 renal. Besides, the growth is 49.3% in the assay with CCRF-CEM leukemia and 48.3% with MOLT-4 leukemia.
In the case of `COC(=O)[C@]12CCC(C)(C)C[C@H]1[C@H]1/C(=N/OCCc3nn[nH]n3)C[C@@H]3[C@@]4(C)CC[C@H](OC(C)=O)C(C)(C)[C@@H]4CC[C@@]3(C)[C@]1(C)CC2`, the growth in the assay with HCT-15 colon was 33.3%; with HT29 colon, 43.1%; in the assay with SNB-75 CNS it was 43%; with SNB-19 CNS it was 34%; in the assay on U251 CNS it was 36.3%; in the assay on PC-3 prostate, 26.7%. Moreover, the growth in the assay on SK-MEL-5 melanoma is -45% (active); in the assay on UACC-62 melanoma, 13.2%; in the assay on LOX IMVI melanoma it was 19.8%; in the assay on SK-MEL-28 melanoma it was 41.9%; in the assay on SK-MEL-2 melanoma, 58.8%; in the assay on EKVX NSCLC, 35.6%. The growth with SN12C renal was 39%; in the assay with UO-31 renal it was 15.5%; in the assay on TK-10 renal, 55.6%; in the assay with ACHN renal it was 32.8%; in the assay with CAKI-1 renal, 39.8%; in the assay on A498 renal, -19% (active). Besides, the growth is 33.5% in the assay on CCRF-CEM leukemia and 27.6% in the assay with MOLT-4 leukemia.
Take `CNC(=O)c1ccccc1Oc1nc(Nc2cc(OC)c(OC)c(OC)c2)ncc1Br`: the growth is 59.9% in the assay on HCT-15 colon; 45.1% with HT29 colon; 53.1% in the assay on SNB-75 CNS; 94.9% with SNB-19 CNS; 57.6% in the assay with U251 CNS; 61.4% in the assay on PC-3 prostate. The growth in the assay on SK-MEL-5 melanoma is 80%; with UACC-62 melanoma, 50.7%; in the assay with LOX IMVI melanoma, 21.8%; in the assay with SK-MEL-28 melanoma it was 80.5%; in the assay on SK-MEL-2 melanoma, 1.29% (active); in the assay on EKVX NSCLC, 55.3%. For the same compound, the growth was 75.8% in the assay with SN12C renal; 33% with UO-31 renal; 50.5% in the assay with TK-10 renal; 67.1% with ACHN renal; 37% in the assay on CAKI-1 renal; -18.3% (active) in the assay with A498 renal. Further, the growth in the assay on CCRF-CEM leukemia was 59.5%; with MOLT-4 leukemia it was 68.6%.
As for `CCNCCNc1cc(-c2ccc(C(F)(F)F)cc2)c(C#N)c2nc3ccccc3n12`, the growth is -75.4% (active) in the assay on HCT-15 colon; -61.7% (active) with HT29 colon; -95.5% (active) with SNB-75 CNS; -78.1% (active) in the assay with SNB-19 CNS; -87.1% (active) in the assay with U251 CNS; -72.6% (active) in the assay with PC-3 prostate. For the same compound, the growth in the assay with SK-MEL-5 melanoma was -91.8% (active); in the assay on UACC-62 melanoma it was -74.4% (active); in the assay on LOX IMVI melanoma, -95.4% (active); in the assay with SK-MEL-28 melanoma it was -86.4% (active); with SK-MEL-2 melanoma it was -47.6% (active); with EKVX NSCLC, -66% (active). Also, the growth in the assay on SN12C renal is -62% (active); with UO-31 renal, -88.3% (active); in the assay on TK-10 renal, -67.3% (active); in the assay on ACHN renal it was -88.8% (active); in the assay with CAKI-1 renal, -96.9% (active); in the assay with A498 renal it was -88.4% (active). In addition, the growth with CCRF-CEM leukemia was -42.9% (active); with MOLT-4 leukemia, -32.7% (active).
In the case of `CC(=O)Oc1ccc(N2C(=O)C(Cl)=C(Nc3cccc(C(F)(F)F)c3)C2=O)cc1`, the growth is 84% in the assay with HCT-15 colon; 104% in the assay with HT29 colon; 95.1% in the assay with SNB-75 CNS; 93% with SNB-19 CNS; 97.4% in the assay on U251 CNS; 96.3% with PC-3 prostate. In addition, the growth with SK-MEL-5 melanoma is 105%; in the assay on UACC-62 melanoma, 87.8%; in the assay with LOX IMVI melanoma, 88.7%; with SK-MEL-28 melanoma, 101%; in the assay with SK-MEL-2 melanoma it was 88%; in the assay with EKVX NSCLC, 103%. Moreover, the growth is 93% in the assay with SN12C renal; 84.2% with UO-31 renal; 94.9% with TK-10 renal; 95% in the assay on ACHN renal; 92% in the assay with CAKI-1 renal; 92% in the assay on A498 renal. In addition, the growth in the assay on CCRF-CEM leukemia is 77.4%; in the assay on MOLT-4 leukemia, 85.9%.
As for `CN(C)c1ccc(-c2c(C#N)c(N)nn2C(=O)c2ccc(NC(=O)c3ccccn3)cc2)cc1`, the growth in the assay with HCT-15 colon is 85.2%; in the assay on HT29 colon it was 113%; with SNB-75 CNS, 102%; with SNB-19 CNS it was 99.4%; with U251 CNS, 99.3%; in the assay with PC-3 prostate, 77.4%. For the same compound, the growth in the assay on SK-MEL-5 melanoma was 101%; with UACC-62 melanoma, 73.2%; in the assay with LOX IMVI melanoma, 65.3%; with SK-MEL-28 melanoma, 108%; in the assay on SK-MEL-2 melanoma it was 105%; in the assay with EKVX NSCLC, 91.6%. Also, the growth was 101% in the assay on SN12C renal; 80.7% with UO-31 renal; 110% in the assay on TK-10 renal; 87.2% in the assay with ACHN renal; 77.3% in the assay on CAKI-1 renal; 96.6% in the assay on A498 renal. Moreover, the growth is 51.5% in the assay on CCRF-CEM leukemia and 99.5% in the assay on MOLT-4 leukemia.
As to `C=C1C(=O)O[C@H]2[C@H]1CC/C(COC(=O)/C=C\C(=O)NCc1ccc(Cn3c(=O)sn(CCI)c3=O)cc1)=C\CC[C@@]1(C)O[C@@H]21`, the growth in the assay on HCT-15 colon is 15.6%; in the assay with HT29 colon, 26.3%; in the assay on SNB-75 CNS, 99.1%; in the assay on SNB-19 CNS, 99%; in the assay with U251 CNS, 70%; in the assay on PC-3 prostate it was 69%. For the same compound, the growth is 101% with SK-MEL-5 melanoma; 55.4% with UACC-62 melanoma; 14% with LOX IMVI melanoma; 40.4% in the assay on SK-MEL-28 melanoma; 75% in the assay with SK-MEL-2 melanoma; 61.7% with EKVX NSCLC. The growth in the assay on SN12C renal is 57.9%; with UO-31 renal it was 55.1%; with TK-10 renal it was 19.4%; in the assay with ACHN renal, 15.9%; with CAKI-1 renal it was 25.7%; with A498 renal, 143%. The values for the growth with CCRF-CEM leukemia and with MOLT-4 leukemia were -28.2% (active) and 3.38% (active), respectively.
Take `O=c1[nH]c(Cc2nc3ccccc3s2)nc2cc(Br)ccc12`: the growth in the assay on HCT-15 colon is 61.7%; with HT29 colon, 43.7%; in the assay with SNB-75 CNS, 82.1%; in the assay on SNB-19 CNS, 82.2%; with U251 CNS, 81.9%; in the assay on PC-3 prostate, 60.9%. Besides, the growth in the assay on SK-MEL-5 melanoma was 80.6%; in the assay with UACC-62 melanoma, 2.81% (active); with LOX IMVI melanoma it was 27.8%; in the assay with SK-MEL-28 melanoma, 55.1%; with SK-MEL-2 melanoma, 57.5%; with EKVX NSCLC it was 87.5%. The growth was 81.3% in the assay on SN12C renal; 37.3% with UO-31 renal; 94.3% in the assay with TK-10 renal; 35.9% with ACHN renal; 58.7% in the assay on CAKI-1 renal; 95.7% in the assay with A498 renal. Moreover, the values for the growth in the assay on CCRF-CEM leukemia and with MOLT-4 leukemia were 56.2% and 59%, respectively.
